# Vc quorum ag = induces V. cholerae light production without autoinducers | V. cholerae BH1578 lux reporter, luminescence, 6 h | activation, % at 18.7 µM | actives 0.16% (n = 350,000) | AID 588436; in the data active = activation mostly above about 9.7%, no sharp cut-off
# BioA inh = blocks M. tuberculosis BioA enzyme activity | purified M. tuberculosis BioA enzyme, plate reader | inhibition, % at 9.99 µM | actives 0.096% (n = 360,000) | AID 602481; in the data active = inhibition above about 40%
# Mtb FBA inh = inhibitors of M. tuberculosis fructose-bisphosphate aldolase | P9WQA3 | purified M. tuberculosis FBA, fluorescence read-out | inhibition, % at 1 µM | actives 2.3% (n = 360,000) | AID 588726; in the data active = inhibition above about 27%;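 note: 0% = vehicle and 100% = reference inhibitor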
# Target sequence (P9WQA3 whole entry, looked up): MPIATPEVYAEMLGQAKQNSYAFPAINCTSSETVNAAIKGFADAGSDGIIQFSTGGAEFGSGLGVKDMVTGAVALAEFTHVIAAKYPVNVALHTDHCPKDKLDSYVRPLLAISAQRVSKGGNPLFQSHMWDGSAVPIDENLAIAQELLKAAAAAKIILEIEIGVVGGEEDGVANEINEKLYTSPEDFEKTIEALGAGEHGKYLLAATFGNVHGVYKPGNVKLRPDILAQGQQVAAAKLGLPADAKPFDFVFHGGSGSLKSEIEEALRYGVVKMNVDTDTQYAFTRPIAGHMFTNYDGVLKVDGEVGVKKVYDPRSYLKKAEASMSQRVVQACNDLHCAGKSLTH
# GDH-TPI counter = GDH-TPI coupled enzyme inhibition counter-screen | inhibition, % at 4.8 µM | AID 588335 | actives 1.2% (n = 360,000) | GDH-TPI coupled enzyme counterscreen, NADH absorbance; in the data active = inhibition above about 30%;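 note: 0% = DMSO wells and 100% = wells lacking the enzyme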
# The depositor's hits bear a star; i = inactive; . = not tested or not shown; + = active, no number. In the library only some 3% were active in any assay of this set; here they are far more common.
SMILES,Vc quorum ag,BioA inh,Mtb FBA inh,GDH-TPI counter
Cc1nc2ccc([N+](=O)[O-])cc2c(=O)n1Cc1ccc(Cl)cc1,-1,0,2,6
COc1cc(N/N=C/c2ccccc2O)ncn1,0,-3,3,47*
Cc1ccccc1NCC(=O)N=Nc1c(O)[nH]c2ccc([N+](=O)[O-])cc12,0,0,-3,36*
Cn1c(O)c(N=NC(=N)N)c2ccccc21,0,.,-2,40*
Cc1c(C(=O)O)cccc1-c1ccc(/C=N/Nc2ccc(Br)cc2)o1,3,57*,11,22
Cc1ccc(/C=c2\sc3nc(-c4ccco4)nn3c2=O)o1,i,-7,-2,40*
COCCn1c2nc(=O)n(-c3ccccc3)c(=O)c-2nc2ccccc21,-3,.,-4,18
CCOc1cccc(/C=N/NC(=O)c2cccnc2)c1O,i,9,-4,31*
COc1ccc(NC(=O)C(=O)NNC(=O)c2cccs2)c(OC)c1,0,-3,1,36*
Cc1cc(NCCN(C)C)n2nc(-c3cccs3)cc2n1,-7,-1,22,9
N#Cc1cc2cc3c(cc2nc1SCC(=O)N1CCCC1)OCCO3,0,.,3,6
CN(C)CC(C)(C)CN=Cc1c(O)[nH]c2ccccc12,-4,-1,1,35*
CCCC#Cc1ccc2c(c1)O[C@@H](CN(C)S(=O)(=O)c1cccc(F)c1)[C@H](C)CN([C@@H](C)CO)S2(=O)=O,.,-3,.,.
COc1cc(/C=C/c2nc3ccccc3c(=O)[nH]2)ccc1O,i,0,-3,41*
CC1(C)Cc2c(c(N3CCOCC3)nc3sc(C(N)=O)c(N)c23)CO1,0,.,19,32*
O=C(N/N=C/c1c[nH]c2ccccc12)c1cc(Br)ccc1O,1,9,6,31*
CC(=C/c1ccccc1)/C=N/Nc1nc(N2CCOCC2)nc(N2CCOCC2)n1,-1,-3,-1,26
CCCNC(=O)N1C[C@H](O)COC[C@H]2O[C@@H](CC(=O)N3CCOCC3)CC[C@@H]21,.,-1,.,.
Cc1noc(C)c1NC(=O)Nc1ccc2c(c1)C(=O)N([C@@H](C)CO)C[C@@H](C)[C@@H](CN(C)C(=O)Nc1ccccc1)O2,.,9,.,.
COc1cc2c(cc1OC)-c1nc3ccccc3c(=O)n1C(C)(C)C2,i,0,5,39*
CCOc1ccc2nc(SCC(=O)NCc3ccc(OC)c(OC)c3)[nH]c2c1,i,-1,-2,1
C[C@@H]1CN([C@H](C)CO)C(=O)c2cc(NC(=O)Nc3ccc(F)cc3)ccc2O[C@@H]1CN(C)S(=O)(=O)c1ccc(Cl)cc1,.,0,.,.
C=CCSc1nc(N)c(C(=O)Nc2ccccc2OC)cc1C(=O)Nc1ccccc1,-1,-1,3,37*
Cc1oncc1C(=O)Nc1ccc2ccccc2c1,1,0,-1,-3
C[C@H](CO)N1C[C@H](C)[C@@H](CN(C)C(=O)c2cccc(F)c2)Oc2ncc(C3=CCCCC3)cc2C1=O,.,4,.,.
SMILES,Vc quorum ag,BioA inh,Mtb FBA inh,GDH-TPI counter
Cc1c(O)ccc2c3c(c(=O)oc12)CCCC3,i,-1,193*,12
CC(/C=N/NC(=O)c1cccs1)=C\c1ccccc1,-1,2,-3,32*
Cc1ccc(S(=O)(=O)Nc2ccc3c(c2)C(=O)N([C@H](C)CO)C[C@@H](C)[C@H](CN(C)Cc2ccc4c(c2)OCO4)O3)cc1,.,1,.,.
O=C(O)CC/C(=C\c1ccc(Cl)c([N+](=O)[O-])c1)c1nc2ccccc2s1,i,.,-2,16
O=C(Nc1nc2c(s1)CCCC2=O)c1cnccn1,i,0,2,32*
COC(=O)/C=C1\S/C(=N/N=C/c2ccc(Cl)cc2)NC1=O,-1,-1,-1,35*
Cc1cccc(C(=O)Nc2ccc(C(=O)N/N=C/c3ccc(C)o3)cc2)c1,0,1,-3,41*
Cc1nc2nc(N)nc(OCc3ccccc3)c2nc1C,0,10,161*,7
CO[C@@H]1CN(C)C(=O)c2ccc(NS(=O)(=O)c3cccc(F)c3)cc2OC[C@H](C)NC[C@H]1C,.,-1,.,.
CN(C)C(=O)c1ccc(-c2ccc3c(c2)[C@@H]2[C@@H](CCN2C(=O)c2ccc4c(c2)OCO4)[C@H](CO)N3)cc1,.,18,.,.
COc1ccc2cc3cc(C(=O)NCC4COc5ccccc5O4)oc3nc2c1 (centres undefined),.,-1,152*,30

# Assay outcomes as filed in PubChem.
